Source: PubChem BioAssay (NCI)
About 83,000 compounds went through this panel and 20% of them were active in at least one assay; those are over-represented in the sample as a whole.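 Growth was measured after 48 h exposure to one concentration of compound in 96-well plates. Values under 10 count as active.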 The source made the active and inactive calls.

tested on: OVCAR-5 ovarian; assay: NCI-60 one-dose screen, 48 h (100 = growth as untreated, 0 = no growth, -100 = all killed); conditions: 10 µM

Structure (SMILES) | growth
Cc1ccc(F)cc1N/C=c1\s/c(=C(\C#N)C(=O)Nc2ccccc2)n(-c2ccccc2)c1=O | 72.5% (inactive)
COc1ccc([C@H]2C(C(=O)c3ccc(Cl)cc3)C3(N[C@@H]2c2ccccc2)C(=O)Nc2ccc(Cl)cc23)cc1 (stereo partly drawn) | -23.4% (active)
O=C1Nc2cc(-c3ccc(NC(=O)c4cccc([N+](=O)[O-])c4)cc3)ccc2/C1=C/c1ccc[nH]1 | 99.6% (inactive)
CCCn1c(=O)c2[nH]c(-c3ccc(OCc4nc5ccc(F)cc5[nH]4)cc3)nc2n(CCC)c1=O | 43.3% (inactive)
CCCS(=O)(=O)c1oc(-c2ccc(F)cc2)nc1S(=O)(=O)c1ccc(F)cc1 | -68.3% (active)
O=C(CSc1nnc(-c2c[nH]c3ccccc23)n1-c1ccccc1)Nc1ccc(C(=O)/C=C/c2ccc(Br)cc2)cc1 | 93.3% (inactive)
CCOC(=O)C1=C(N)N(c2ccc(Cl)cc2)C2=C(C(=O)CC(C)(C)C2)C1c1ccc(N2CCOCC2)cc1 (stereo not drawn) | 106% (inactive)
COc1ccc2[nH]cc(/C=N/Nc3ccc(Br)cn3)c2c1 | 55.3% (inactive)
O/N=C(\CSc1nnc(-c2c[nH]c3ccccc23)n1-c1ccccc1)c1ccc(Cl)cc1 | -43.4% (active)
COc1ccc2[nH]c(O)c(N=NC(=O)COc3ccc(NC(=O)Nc4ccc(Cl)c(Cl)c4)cc3)c2c1 | -21.8% (active)
C=C1CC[C@H](C(=C)C)[C@H]2C=C(C)C(=O)C3=C(C(=O)[C@@](C)(O)C3)[C@H]12 | -87.2% (active)
O=S(=O)(Nc1ncccn1)c1ccc(-n2c(-c3ccccc3)nc(-c3ccccc3)c2-c2ccccc2)cc1 | 104% (inactive)
COc1cccc(/C=C2\N=C(C)N(CCc3ccc(S(N)(=O)=O)cc3)C2=O)c1 | 99.8% (inactive)
CN(C)c1ccc(/C=C/C(=O)c2ccc(NC(=O)CN3C(=O)NC(C)(c4ccccc4)C3=O)cc2)cc1 (stereo not drawn) | 86% (inactive)
O=C(O)CCCCCCCCCCN1C(=O)/C(=C/c2cnc(-c3ccccc3)s2)SC1=S | 109% (inactive)
COc1ccc(-c2ccc(/C=N/NC(=O)c3[nH]c4ccc(Br)cc4c3-c3ccccc3)s2)cc1 | 12.8% (inactive)
O=C1N/C(=N\c2nccs2)S/C1=C\c1cccs1 | 49.1% (inactive)
O=C(CNc1nc(-c2ccccc2)cs1)Nc1ccccc1 | -67.4% (active)
COc1cc2c3c(n(CCCNC(C)C)c(=O)c2cc1OC)-c1nc2c(cc1C3=O)OCO2 | -93.2% (active)

Structure (SMILES) | growth
Cc1cccc(-c2nc(Nc3ccccc3C(=O)O)c3ccccc3n2)c1 | 77% (inactive)
Oc1ccc(/C=C2\CCCc3cc4ccc(O)cc4[o+]c32)c(O)c1 | 122% (inactive)
N#Cc1ccc(-c2nn(-c3ccc(C(=O)O)cc3)cc2CNc2ccc(Cl)cc2)cc1 | 111% (inactive)
COc1ccc2nc(Cl)c(-c3cc(-c4ccccc4)nc(=S)[nH]3)cc2c1 | 95.1% (inactive)
Cc1ccc(NC(=O)c2ccc(-n3c(=O)[nH]c4ccccc4c3=O)cc2)cc1 | 106% (inactive)
Nc1nc(Nc2ccc(Cl)cc2)n(Cc2cccc(Br)c2)n1 | -24.5% (active)
O=C(CN1CCN(c2ncnc3c2cnn3-c2ccccc2)CC1)Nc1nncs1 | -4.09% (active)
O=c1c2ccccc2nc(COc2ccccc2)n1/N=C/c1ccc(N2CCOCC2)cc1 | 93.3% (inactive)
Cn1c(O)c(N=Nc2nc(-c3cc4ccccc4oc3=O)cs2)c2cc(Br)ccc21 | 86.5% (inactive)
O=c1nc(-c2ccccc2)cc(-c2cc3ccccc3nc2Cl)[nH]1 | 40.9% (inactive)
C/C(=N\NC(N)=S)c1ccc(Nc2nc(SC(C)C)nc(-c3ccccc3)c2C#N)cc1 | 75.6% (inactive)
COc1ccc(/C=C/C(=O)c2ccc(N3CCN(C)CC3)cc2)c(C(F)(F)F)c1 | 86.4% (inactive)
Nc1n[nH]c2cccc(C#Cc3cccc(NC(=O)Nc4cc(C(F)(F)F)cc(C(F)(F)F)c4)c3)c12 | -46% (active)
O=C(Nc1ccc(Cl)c([N+](=O)[O-])c1)Nc1ccc(Cl)c([N+](=O)[O-])c1 | 49.8% (inactive)
O=C(Nc1nc2ccc([N+](=O)[O-])cc2s1)Nc1cc(Cl)ccc1I | 15.1% (inactive)
O=C1CCC(N2Cc3cc(NC(=O)COc4ccccc4)ccc3C2=O)C(=O)N1 (stereo not drawn) | 83.3% (inactive)
O=C(c1ccc(-n2c(=O)[nH]c3ccccc3c2=O)cc1)N1CCOCC1 | 102% (inactive)
CN1CCc2c(sc3ncnc(N/N=C/c4cn(-c5ccccc5)nc4-c4ccc(Cl)cc4)c23)C1 | 27% (inactive)
C=CC(=O)Nc1ccc(C(=O)/C=C/c2ccc(N(C)CCF)cc2)c(O)c1 | -49.3% (active)
